Screening results as filed in PubChem BioAssay.
Pin1 inhibitor: human Pin1 inhibition; Q13526; Pin1 FP peptide displacement, HiFluor488, 10 min; Potency, µM (titrated, usually from 115 µM), hits mostly inhibitors; hit rate 0.009% among 390,000; AID 504891; active = well fitted inhibition curve with a large enough effect in the polarisation, with a control signal flat, not every such curve was filed as active; inconclusive = small, poorly fitted or top-dose-only effect, or effect the other way, or a change in a side signal; inactive = no such curve, though single readings can be large or run the other way; the % refers to the polarisation
Target sequence (Q13526 whole entry, looked up): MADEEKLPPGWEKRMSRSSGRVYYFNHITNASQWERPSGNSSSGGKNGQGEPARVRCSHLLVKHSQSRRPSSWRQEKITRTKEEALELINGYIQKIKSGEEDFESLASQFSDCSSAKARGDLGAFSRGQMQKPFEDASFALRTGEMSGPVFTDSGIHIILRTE
Tb PGK inh: blocks T. brucei phosphoglycerate kinase; Potency, µM (series often up to 57.5 µM), hits mostly inhibitors; AID 602233; PGK/GAPDH coupled, Kinase-Glo luminescence, 60 min; P07378; hit rate 0.043% among 380,000; note: nearly all actives have a fitted effect of over 60% in size
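Recombinant glycosomal PGK reaction used 1,3-bisphosphoglycerate generated in-well by GAPDH (100nM final) in 100mM TEA pH 7.6, 5mM MgCl2, 0.01% Tween-20. After 60 minutes at room temperature, ATP was read by Kinase-Glo Plus luminescence end-point.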
HEK293 tox: cytotoxicity counter-screen for GLP-1 receptor inverse agonists. HEK293 cAMP-luciferase reporter cells, luminescence, 24 h. Potency, µM (titrated, usually from 38.3 µM), hits mostly inhibitors. hit rate 0.13% among 410,000. AID 624418;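 note: loss of luciferase light is scored as toxicity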
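Luminescence readout: signal drop marks cytotoxicity. Plated cells grew 12 h at 37 °C, 5% CO2, received 23 nL compound for 24 h, then got luciferase reagent, read after 12 min at RT.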
GLP1R inv ag: GLP-1 receptor (human) inverse agonism; P43220; HEK293 GLP-1R CRE-luciferase, luminescence, 24 h; GLP-1R form is constitutively active; Potency, µM (highest dose often 38.3 µM), most hits filed as inhibitors; hit rate 1.6% among 410,000; AID 624417; note: nearly all actives have a fitted effect of over 55% in size
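Using stably transfected HEK293 (constitutively active GLP-1R, cAMP-luciferase reporter), compounds were incubated 24 hr and luciferase measured by luminescence.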
Tb PFK inh: T. brucei PFK enzyme inhibition. T. brucei PFK, ADP-Glo luminescence. Potency, µM (doses to about 57.5 µM), hits mostly inhibitors. hit rate 0.17% among 330,000. AID 485367; note: nearly all actives have a fitted effect of over 60% in size
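ADP-Glo luminescence quantified ADP after 45 min at room temperature, with 1.25 nM T. brucei PFK, 0.1 mM ATP and 0.5 mM fructose-6-phosphate in pH 8.0 TEA buffer. qHTS titrations up to 57 µM; curves classified by quality.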
GLP1R ag: agonists of human GLP-1 receptor | P43220 | HEK293 GLP-1R CRE-luciferase, luminescence, 4-6 h; cells express a hypersensitive GLP-1R form | Potency, µM (top dose mostly 45.6 µM), actives largely listed as activators | hit rate 0.007% among 380,000
Of the large screens only hits and unclear results are named; the others gave an inactive call. The list is not random: actives were taken first. Their share in the collection is about 1.8%. Unless noted, calls come from the whole dose curve; as a rule, active = well fitted curve in the direction sought with a large enough effect; inconclusive = small, poorly fitted or top-dose-only effect, or another doubt; inactive = no such curve, though single readings can be large; an effect the other way counts as inactive or inconclusive.

Cc1oc(-c2ccccc2)cc1C(=O)Nc1cccc2ccccc12	GLP1R inv ag 10µM
Cc1ccc(C(=O)Nc2ccccc2C(=O)N2CC3(C)CC2CC(C)(C)C3)cc1 (stereo not given)	GLP1R inv ag 10µM
CCN(CC)S(=O)(=O)c1ccc(C(=O)NC(=S)N2CCCCC2C)cc1 (stereo not given)	none (no result: Pin1 inhibitor, Tb PFK inh)
CNC(=O)c1c(NC(=O)c2ccc(S(=O)(=O)N3CCCc4ccccc43)cc2)sc2c1CCN(C)C2	Pin1 inhibitor inconclusive, GLP1R inv ag 4.5µM
CCC(C)(c1nnnn1-c1c(C)cccc1C)N(N=O)c1ccccc1Cl (stereo not given)	GLP1R inv ag 7.9µM
CC(C)(C)c1ccc(OCCNC(=S)Nc2ccccc2)cc1	Pin1 inhibitor inconclusive, HEK293 tox 5.6µM, GLP1R inv ag 10µM
O=C(N/N=C/c1ccc(O)cc1)c1cc(C23CC4CC(CC(C4)C2)C3)[nH]n1	Pin1 inhibitor inconclusive, GLP1R inv ag 1.4µM
COc1ccc(Cl)cc1N1C(=O)/C(=C\c2sccc2C)N=C1SCC(=O)NC1CC1	GLP1R inv ag 8.9µM
Cc1cccc(CSC(Nc2ccc(F)cc2)=C(C#N)C#N)c1	HEK293 tox inconclusive, GLP1R inv ag inconclusive
Cc1ccc(NC(=O)C(Cc2ccccc2)n2cccc2)cc1C (stereo not given)	GLP1R inv ag inconclusive (no result: Tb PFK inh, GLP1R ag)
O=S(=O)(c1ccc(Cl)cc1)c1nc(-c2cccs2)oc1SCc1ccc(F)cc1	GLP1R inv ag inconclusive (no result: Tb PFK inh, GLP1R ag)
O=C(NCc1ccccc1F)C(=O)NCC(c1ccco1)S(=O)(=O)c1cccs1 (stereo not given)	none (no result: Tb PFK inh, GLP1R ag)
Cc1ccc(S(=O)(=O)c2nc(-c3cccc(Cl)c3)oc2NCc2ccccc2)cc1	GLP1R inv ag inconclusive (no result: Tb PFK inh, GLP1R ag)
CCn1c(=O)c(C(=O)CN(C)Cc2cccc(OC)c2OC)c(N)n(Cc2ccccc2)c1=O	GLP1R inv ag inconclusive
C(=C\c1ccccc1)/C=N/N1CCN(c2ccccn2)CC1	GLP1R inv ag 3.5µM
Oc1ccc(-c2cnc3c(Nc4cccc(OC(F)(F)C(F)F)c4)nccn23)cc1	GLP1R inv ag inconclusive (no result: Pin1 inhibitor, Tb PGK inh, Tb PFK inh)
Cc1ccc(CNC(=O)CN2C(=O)CSc3ccc(S(=O)(=O)N(C)C)cc32)cc1	none (no result: Tb PFK inh, GLP1R ag)
CCCCCOc1ccc(Br)cc1CSC(=N)N	HEK293 tox 10µM, GLP1R inv ag inconclusive
COc1ccc(N=C2NN=C(c3ccc4c(c3)OCCO4)CS2)cc1	none
COc1cc(OC)c(NC(=O)C2=C(C)C(=O)OC23CCCCCC3)cc1Cl	none (no result: Tb PFK inh, GLP1R ag)
CCC[C@H]1CN(c2ccc(Br)cc2)C(=O)[C@@H]1CC(=O)Nc1ccc(OC)cc1	GLP1R inv ag 7.9µM (no result: Pin1 inhibitor, Tb PFK inh)
CC1CN(c2ccc([N+](=O)[O-])c(NCCOc3ccc(Cl)cc3)c2)CC(C)N1 (stereo not given)	GLP1R inv ag 10µM
O=C(CSc1nc2ccccc2[nH]1)Nc1nc(-c2cccc(Br)c2)cs1	none
CN(CC(=O)Nc1cccc(F)c1)C(=O)c1ccccc1Cc1ccccc1	GLP1R inv ag 12.6µM
CC(=O)N1CCN(CC(=O)Nc2ccc(C)c(S(=O)(=O)N(C)C)c2)CC1	none
Cn1nnnc1SCCNCc1ccccc1Cl	none (no result: Tb PFK inh)
CN1CCC(C(=O)N2CCCC(C(=O)c3ccc4c5c(cccc35)CC4)C2)CC1 (stereo not given)	GLP1R inv ag 8.9µM
Fc1ccc(N2N=C(c3cccs3)CC2c2ccccc2)cc1 (stereo not given)	Pin1 inhibitor inconclusive, GLP1R inv ag 11.2µM
COc1cc(/C=N/NC(=S)NC2CC3CC2C2C=CCC32)ccc1O (stereo not given)	HEK293 tox 4.5µM, GLP1R inv ag inconclusive, GLP1R ag inconclusive
CC(C)(C)n1nnnc1C(c1cccs1)N1CCCC2(CCCCC2)C1 (stereo not given)	Pin1 inhibitor inconclusive
Cc1onc(-c2ccccc2Cl)c1C(=O)OCC(=O)N1CCCc2ccccc21	GLP1R inv ag 10µM
COc1ccc(C2=NC3(CCCCCC3)N(CC(=O)Nc3cccc(Cl)c3)C2=O)cc1	GLP1R inv ag 11.2µM (no result: Tb PGK inh, Tb PFK inh, GLP1R ag)
